Assay results from paper PMC4336329 (PLoS ONE, 2015).
Among all 310,000 compounds or so, about 14,000 (4.5%) showed an effect of 50% or more. The effect is printed as a negative number. The full list was thinned out, with strong results kept by preference.

The molecules below were run against human ether-à-go-go-related gene (hERG) potassium channel (human, UniProt Q12809) (assay: primary screen, population patch clamp on CHO cells stably expressing hERG; higher = less effect of the substance).
human ether-à-go-go-related gene (hERG) potassium channel, sequence (Q12809 whole entry, looked up): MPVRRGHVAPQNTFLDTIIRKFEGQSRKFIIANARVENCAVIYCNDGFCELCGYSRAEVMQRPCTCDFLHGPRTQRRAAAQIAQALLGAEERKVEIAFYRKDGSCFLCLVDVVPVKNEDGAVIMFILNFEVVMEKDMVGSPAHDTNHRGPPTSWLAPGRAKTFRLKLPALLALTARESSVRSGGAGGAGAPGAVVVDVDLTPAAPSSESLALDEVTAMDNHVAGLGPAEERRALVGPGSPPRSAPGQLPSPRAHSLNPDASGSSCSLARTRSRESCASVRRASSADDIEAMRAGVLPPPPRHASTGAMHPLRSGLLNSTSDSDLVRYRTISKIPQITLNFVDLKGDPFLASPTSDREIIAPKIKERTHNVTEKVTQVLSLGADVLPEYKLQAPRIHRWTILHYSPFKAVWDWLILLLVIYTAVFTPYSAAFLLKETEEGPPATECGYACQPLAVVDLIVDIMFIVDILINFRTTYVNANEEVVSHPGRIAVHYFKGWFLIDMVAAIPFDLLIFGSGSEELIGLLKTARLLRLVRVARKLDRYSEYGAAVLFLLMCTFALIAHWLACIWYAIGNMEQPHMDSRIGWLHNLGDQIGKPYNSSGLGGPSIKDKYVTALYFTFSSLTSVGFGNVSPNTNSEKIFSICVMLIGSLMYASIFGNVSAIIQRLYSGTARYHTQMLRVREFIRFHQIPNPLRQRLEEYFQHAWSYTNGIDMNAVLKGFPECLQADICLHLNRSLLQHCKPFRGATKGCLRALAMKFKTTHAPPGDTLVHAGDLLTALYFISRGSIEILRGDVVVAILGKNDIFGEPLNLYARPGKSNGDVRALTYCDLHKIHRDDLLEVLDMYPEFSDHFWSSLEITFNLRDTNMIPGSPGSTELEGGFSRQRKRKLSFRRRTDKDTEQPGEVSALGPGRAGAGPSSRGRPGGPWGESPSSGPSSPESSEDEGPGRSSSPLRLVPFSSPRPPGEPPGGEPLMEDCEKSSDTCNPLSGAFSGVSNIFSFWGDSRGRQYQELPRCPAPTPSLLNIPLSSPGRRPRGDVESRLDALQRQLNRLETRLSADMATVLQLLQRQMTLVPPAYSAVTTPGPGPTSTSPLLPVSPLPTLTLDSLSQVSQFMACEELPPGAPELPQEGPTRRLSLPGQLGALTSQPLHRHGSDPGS
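Also: peak tail current of the secondary pulse compared with the same well before compound.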

| SMILES | hERG current change (%, negative = inhibition) at 10uM [%] |
| --- | --- |
| O=C(CCN1C(=O)c2ccccc2C1=O)Nc1sc2c(c1C(=O)NCc1ccco1)CCCC2 | -13.2 |
| CC(=O)Nc1ccc(S(=O)(=O)N[C@@H](C)C(=O)N2CCN(C/C=C/c3ccccc3)CC2)cc1 | -31.8 |
| CCc1ccccc1NC(=S)N(CCN(C)C)C(C)c1ccccn1 (stereo not shown) | -30.8 |
| O=C(O)CC1(CC(=O)NCc2cc(F)cc3c2OCOC3)CCCCC1 | 6.25 |
| CC(C)Cn1c(N)c(C(=O)COC(=O)c2ccc([N+](=O)[O-])o2)c(=O)n(C)c1=O | -69.5 |
| CN(c1ccccc1)S(=O)(=O)c1cc(C(=O)OCC(N)=O)ccc1Cl | -4.09 |
| Cc1cc(=O)[nH]c(SCC(=O)Nc2ccc(C(=O)O)cc2)n1 | 5.37 |
| CC1CN(C(=O)COC(=O)c2ccc(O)cc2)CC(C)O1 (stereo not shown) | 17.4 |
| CC1(C)CC2CC(C)(CN2C(=O)COC(=O)Cn2[nH]c(=O)c3ccccc3c2=O)C1 (stereo not shown) | 2.26 |
| O=C(Nc1ccccc1)/C(=C\c1ccco1)NC(=O)c1ccco1 | -6.57 |
| COc1ccc(-c2csc3ncnc(N4CCN(c5ccc(OC)cc5)CC4)c23)cc1 | -11.2 |
| OC(CN1CCN(C(c2ccccc2)c2ccccc2)CC1)c1ccc(Br)cc1 (stereo not shown) | -28.8 |
| CCOC(=O)Cc1csc(NC(=O)c2cc(=O)c3ccccc3o2)n1 | -12.3 |
| CN(C)/C=C/C(=C\C(=O)C(F)(F)F)Nc1ccc(C(F)(F)F)cc1 | 2.83 |
| CCCCNC(=S)NC(=O)c1ccc(Cl)cc1Cl | 22.7 |
| CCOc1ccc(NC(=O)NCCN2CCN(c3cccc(C)c3C)CC2)cc1 | -24.3 |
| Cc1cc(C(=O)N/N=C/C=C/c2ccc([N+](=O)[O-])cc2)n[nH]1 | -53 |
| Cc1cc(C)cc(OCCNC(=O)CCc2ccccc2)c1 | 4.83 |
| CCCNc1nc2c(c(=O)[nH]c(=O)n2C)n1CCc1ccccc1 | 4.04 |
| CC(C)(C)NC(=O)C(c1ccco1)N(C(=O)c1csnn1)c1ccccc1 (stereo not shown) | -4.55 |
| COc1ccccc1Nc1nc(N)nc(CN2CCCCCC2)n1 | -57.7 |

| SMILES | hERG current change (%, negative = inhibition) at 10uM [%] |
| --- | --- |
| COc1ccc(CN(Cc2ccccn2)S(=O)(=O)c2ccc(-n3cnnn3)c(OC)c2)cc1 | -47.2 |
| CC(NC(N)=O)C(=O)OCC(=O)c1ccc(-c2ccccc2)cc1 (stereo not shown) | 10.8 |
| C/C(=N\NC(=O)c1ccc(CN2CCOCC2)cc1)c1ccc([N+](=O)[O-])cc1 | -7.18 |
| O=C(NCCN1CCOCC1)c1ccc(Cl)cc1 | 16 |
| CC(C)CCNC(=O)C1CCN(Cc2cccc(OCc3ccccc3)c2)CC1.O=C(O)C(=O)O | -50.8 |
| CN(C)/C=C/C(=O)c1ccc2noc(-c3ccc(F)cc3)c2c1 | -9.41 |
| O=C(NCc1ccc(F)cc1)c1cccc(S(=O)(=O)N2CCOCC2)c1 | -25.4 |
| CC(C)OC(=O)CCc1nc2ccccc2[nH]c1=O | 10.1 |
| C=CCNC(=O)CN1CCC(O)(c2ccccc2)CC1 | 4.87 |
| Cc1cc(C(=O)NCCCOC(C)C)c2ccccc2n1 | -7.22 |
| CCOC(=O)c1[nH]c2ccc(OCC)cc2c1NC(=O)CN1CCN(c2ccccc2)CC1 | 17.9 |
| CCC12CN(C(=O)c3ccc(C)cc3)CC(CC)(CN(C(=O)c3ccc(C)cc3)C1)C2=O | -33.3 |
| C=C(C)CNc1cc(S(=O)(=O)N2CCOCC2)ccc1Oc1ccccc1 | -21.3 |
| CCN(CC)CCCN(C(C)=O)c1nc(-c2cc(OC)ccc2OC)cs1.Cl | -65.8 |
| Cc1nc2nc(C)c(CCC(=O)N3CCOCC3)c(C)n2n1 | -21 |
| CC1CCCN(CCCNC(=O)c2cc3c(s2)-c2ccccc2OC3)C1 (stereo not shown) | -76.4 |
| CC(C)(C)CN1CCN(Cc2nc(-c3ccc(F)cc3)cs2)CC1CCO (stereo not shown) | -62.5 |
| COc1ccc(/C=C(\NC(=O)c2ccccc2)C(=O)NCCN2CCOCC2)cc1OC | 23 |
| O=C(C1CCCCC1)N1CCC(O)(c2ccc(Cl)cc2)CC1 | -10.7 |
| C[C@H]1CN=C(N(C)C)N1CCc1ccccc1 | 6.72 |
| O=C(c1ccc(F)cc1)N1CCCCC(Sc2nnc3ccccn23)C1=O (stereo not shown) | -59.9 |

| SMILES | hERG current change (%, negative = inhibition) at 10uM [%] |
| --- | --- |
| COc1cccc(C(=O)NNC(=O)c2ccc3ccccc3c2O)c1 | 7.66 |
| Cc1cccc(NS(=O)(=O)c2ccc(OCC(=O)N3CCCC3)cc2)c1 | -19.1 |
| CS(=O)(=O)NCCNc1ccc(C(F)(F)F)cc1[N+](=O)[O-] | -6.08 |
| O=C(Nc1ccc2c(c1)OCO2)c1cccc(S(=O)(=O)N2CCCC2)c1 | -15.9 |
| C/C(=N\Nc1ncnc2sc(C)c(C)c12)c1ccccn1 | -35.5 |
| Cc1ccc(N2CC(C(=O)Nc3ccc(S(=O)(=O)N4CCCC4)cc3)CC2=O)cc1 (stereo not shown) | -8.07 |
| O=C(Nc1ccc(S(=O)(=O)NCc2ccco2)cc1)c1ccc(F)cc1 | -4.23 |
| CC1CCN(CCCNC(=O)CN2CCN(Cc3ccc(Cl)cc3)C2=O)CC1 | -55.2 |
| Cc1cccn2c(=O)c3cc(C(=O)NC4CCCCC4)c(=N)n(Cc4ccc(F)cc4)c3nc12 | -77.1 |
| COc1ccc(C(=O)NC2CC2)cc1OC1CCN(Cc2cnn(C)c2)CC1 | -32.7 |
| CCOc1cc(/C=C\[N+](=O)[O-])ccc1OCC(=O)N1CCOCC1 | -50.5 |
| Cc1ccc(-n2cc(CN3CCC(CO)(Cc4cccc(C(F)(F)F)c4)CC3)cn2)cc1 | -76 |
| O=C(CC(Nc1cccc(Cl)c1Cl)C(=O)OCC(=O)c1cccs1)c1ccccc1 (stereo not shown) | -5.59 |
| O=C(NCc1cccc(Br)c1)C1CC2Cn3c(nc4ccccc43)C2N1Cc1ccccc1 (stereo not shown) | -74.2 |
| COc1cc(NS(=O)(=O)c2ccc(N/C=C(\C=O)c3nc4cc(Cl)ccc4o3)cc2)nc(OC)n1 | -2.34 |
| Cc1nc(NS(=O)(=O)c2ccccc2)sc1C(=O)N/N=C/c1ccccc1 | -2 |
| O=C(NCC1CCCO1)c1nc2c(nnn2Cc2ccccc2Cl)c(=O)[nH]1 (stereo not shown) | -0.506 |
| COc1cc(OC)c(NC(=O)CCNC(=O)Cn2cnc3ccccc3c2=O)cc1Cl | -0.133 |
| O=C(NCc1ccccn1)C1CCCN(S(=O)(=O)c2ccccc2)C1 (stereo not shown) | 10.9 |
